# Measurements published in ChEMBL document CHEMBL3988442, “University of Dundee, Small-Polar-MMV Screening Library” (2021).
# For some of these results: Measured potencies and affinities stand elsewhere.
# How the values were obtained:
# Design in all cases: scale not given: direction of the effect not stated beside the values
# [1] = molecular target: Protein translocase subunit SecA (Escherichia coli (strain K12)) (UniProt P10408); test: Assay to Identify E. coli SecA ATPase Inhibitors; type: functional; conditions: 30 µM
# [2] = molecular target: T1, Ubiquitin-activating enzyme e1, putative (Leishmania donovani (strain BPK282A1)) (UniProt E9BSI1); test: Leishmania donovani Ubiquitin Activating Enzyme (LdE1); type: functional; conditions: 30 µM
# T1 sequence (whole entry): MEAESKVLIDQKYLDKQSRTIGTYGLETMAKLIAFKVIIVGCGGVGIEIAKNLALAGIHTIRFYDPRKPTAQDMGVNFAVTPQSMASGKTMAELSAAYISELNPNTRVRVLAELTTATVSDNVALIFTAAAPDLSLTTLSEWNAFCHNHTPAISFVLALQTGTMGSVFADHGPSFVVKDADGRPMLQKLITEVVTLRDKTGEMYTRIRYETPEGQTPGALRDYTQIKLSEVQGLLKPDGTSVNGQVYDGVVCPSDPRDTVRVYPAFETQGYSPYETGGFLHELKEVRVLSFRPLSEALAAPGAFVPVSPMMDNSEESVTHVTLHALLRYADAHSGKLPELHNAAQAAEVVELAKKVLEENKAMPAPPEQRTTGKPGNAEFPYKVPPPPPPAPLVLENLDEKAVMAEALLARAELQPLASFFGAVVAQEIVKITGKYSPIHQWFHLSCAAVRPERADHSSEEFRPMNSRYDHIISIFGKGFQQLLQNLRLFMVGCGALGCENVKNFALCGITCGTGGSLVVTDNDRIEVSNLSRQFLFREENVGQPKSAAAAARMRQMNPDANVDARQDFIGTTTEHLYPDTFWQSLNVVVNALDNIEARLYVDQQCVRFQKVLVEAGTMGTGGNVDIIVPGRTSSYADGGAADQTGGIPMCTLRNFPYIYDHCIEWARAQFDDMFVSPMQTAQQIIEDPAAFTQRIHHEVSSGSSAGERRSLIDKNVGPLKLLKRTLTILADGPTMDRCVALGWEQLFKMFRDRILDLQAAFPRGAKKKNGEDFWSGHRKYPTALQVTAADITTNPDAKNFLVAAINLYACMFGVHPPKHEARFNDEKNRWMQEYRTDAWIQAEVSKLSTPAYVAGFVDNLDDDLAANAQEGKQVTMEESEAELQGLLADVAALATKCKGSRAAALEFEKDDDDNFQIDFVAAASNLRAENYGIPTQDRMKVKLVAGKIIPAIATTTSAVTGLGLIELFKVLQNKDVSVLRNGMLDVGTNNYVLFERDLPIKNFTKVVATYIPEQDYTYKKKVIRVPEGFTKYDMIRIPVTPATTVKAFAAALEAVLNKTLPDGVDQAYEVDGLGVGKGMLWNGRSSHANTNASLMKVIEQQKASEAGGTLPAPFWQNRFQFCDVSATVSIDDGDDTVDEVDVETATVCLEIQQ
# [3] = molecular target: AMP-activated protein kinase, AMPK (Homo sapiens) (UniProt P54646+O43741+P54619+Q9UGJ0+Q9Y478+Q13131+Q9UGI9); test: AMP-dependent Kinase enzyme assay. An in vitro enzyme assay that detects ADP turnover that is directly proportional to AMPK activity. This uses naive AMPK that is activated during the assay with MK-8722; type: functional; conditions: 30 µM
# [4] = molecular target: Sialic acid-binding Ig-like lectin 9 (Homo sapiens) (UniProt Q9Y336); test: Hs-Siglec9 ALPHAscreen SOP 20170721; conditions: 10 µM
# Trypanosoma cruzi = test: Trypanosoma cruzi phosphomannomutase and mannose-1-phosphate guanylyltransferase assay; type: functional; conditions: 10 µM
# [5] = molecular target: T2, Arginase-2, mitochondrial (Homo sapiens) (UniProt P78540); test: in vitro enzyme assay to detect the production of urea directly proportional to the activity of Arginase II; type: functional; conditions: 33.3 µM; also: in the data most compounds retested in dose-response had high values
# T2 sequence (whole entry): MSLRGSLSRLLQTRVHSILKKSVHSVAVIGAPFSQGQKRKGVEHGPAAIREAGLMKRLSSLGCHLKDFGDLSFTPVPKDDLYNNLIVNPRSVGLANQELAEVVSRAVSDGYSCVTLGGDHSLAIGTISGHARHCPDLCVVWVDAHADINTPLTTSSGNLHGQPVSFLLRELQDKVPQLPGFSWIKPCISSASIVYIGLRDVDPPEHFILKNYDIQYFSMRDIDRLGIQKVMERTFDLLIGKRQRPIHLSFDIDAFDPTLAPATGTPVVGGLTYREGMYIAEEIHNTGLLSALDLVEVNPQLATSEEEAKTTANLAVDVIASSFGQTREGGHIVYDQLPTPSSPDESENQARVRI
# [6] = molecular target: T3, Proteasome subunit beta (Trypanosoma cruzi) (UniProt O96673); test: Trypanosoma cruzi proteasome chymotrypsin-like activity (TcProtChymo) assay.; also: in the data most compounds retested in dose-response had high values; type: functional; conditions: 9.37 µM
# T3 sequence (whole entry): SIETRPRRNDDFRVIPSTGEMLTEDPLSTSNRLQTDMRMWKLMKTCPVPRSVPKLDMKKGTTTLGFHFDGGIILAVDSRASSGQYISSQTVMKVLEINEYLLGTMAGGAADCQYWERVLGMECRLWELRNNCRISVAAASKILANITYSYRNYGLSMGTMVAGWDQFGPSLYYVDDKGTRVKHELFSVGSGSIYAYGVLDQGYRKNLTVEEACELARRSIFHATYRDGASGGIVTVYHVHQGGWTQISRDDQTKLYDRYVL
# Homo sapiens = species: Homo sapiens; test: To identify inhibition of the IFN signalling (Jak-Stat) pathway via expression of an eGFP reporter gene under the control of an IFN-stimulated response element (ISRE) containing MxA promoter.; type: functional; conditions: 30 µM
# [7] = molecular target: T4, Tyrosyl-tRNA synthetase, putative (Trypanosoma cruzi (strain CL Brener)) (UniProt Q4DSP6); test: Trypanosoma cruzi tyrosyl tRNA synthetase (TcYRS) _High Tyrosine SOP; type: functional; conditions: 30 µM; also: in the data most compounds retested in dose-response had high values
# T4 sequence (whole entry): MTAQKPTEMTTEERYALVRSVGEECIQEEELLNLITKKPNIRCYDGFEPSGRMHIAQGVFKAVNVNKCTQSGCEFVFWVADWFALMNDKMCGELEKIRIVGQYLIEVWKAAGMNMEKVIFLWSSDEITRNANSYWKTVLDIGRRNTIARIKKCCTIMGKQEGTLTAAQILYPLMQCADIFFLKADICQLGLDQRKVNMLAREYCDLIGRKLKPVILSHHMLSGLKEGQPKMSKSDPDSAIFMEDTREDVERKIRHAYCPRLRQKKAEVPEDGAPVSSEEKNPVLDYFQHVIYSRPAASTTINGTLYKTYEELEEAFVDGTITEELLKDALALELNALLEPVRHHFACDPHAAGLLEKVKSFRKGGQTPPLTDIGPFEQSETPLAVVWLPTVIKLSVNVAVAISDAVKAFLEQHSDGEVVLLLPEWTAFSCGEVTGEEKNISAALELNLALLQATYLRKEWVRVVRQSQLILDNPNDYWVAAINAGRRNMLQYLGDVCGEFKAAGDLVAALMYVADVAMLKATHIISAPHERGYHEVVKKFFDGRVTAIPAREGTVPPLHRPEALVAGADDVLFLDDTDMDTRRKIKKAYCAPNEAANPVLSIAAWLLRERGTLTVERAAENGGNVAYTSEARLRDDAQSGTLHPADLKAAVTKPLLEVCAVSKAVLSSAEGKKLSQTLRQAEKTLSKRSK
# [8] = molecular target: T4, Tyrosyl-tRNA synthetase, putative (Trypanosoma cruzi (strain CL Brener)); test: Trypanosoma cruzi tyrosyl tRNA synthetase (TcYRS) SOP; type: functional; conditions: 30 µM
# [9] = molecular target: Chromo domain-containing protein 1 (Saccharomyces cerevisiae (strain ATCC 204508 / S288c) (Baker's yeast)) (UniProt P32657); test: ScCHD-1 Enzyme Inhibition Assay; type: functional; conditions: 30 µM; also: in the data most compounds retested in dose-response had high values
# Chain of Chromo domain-containing protein 1 (Saccharomyces cerevisiae (strain ATCC 204508 / S288c) (Baker's yeast)) (P32657 whole entry, the tested form may be a part): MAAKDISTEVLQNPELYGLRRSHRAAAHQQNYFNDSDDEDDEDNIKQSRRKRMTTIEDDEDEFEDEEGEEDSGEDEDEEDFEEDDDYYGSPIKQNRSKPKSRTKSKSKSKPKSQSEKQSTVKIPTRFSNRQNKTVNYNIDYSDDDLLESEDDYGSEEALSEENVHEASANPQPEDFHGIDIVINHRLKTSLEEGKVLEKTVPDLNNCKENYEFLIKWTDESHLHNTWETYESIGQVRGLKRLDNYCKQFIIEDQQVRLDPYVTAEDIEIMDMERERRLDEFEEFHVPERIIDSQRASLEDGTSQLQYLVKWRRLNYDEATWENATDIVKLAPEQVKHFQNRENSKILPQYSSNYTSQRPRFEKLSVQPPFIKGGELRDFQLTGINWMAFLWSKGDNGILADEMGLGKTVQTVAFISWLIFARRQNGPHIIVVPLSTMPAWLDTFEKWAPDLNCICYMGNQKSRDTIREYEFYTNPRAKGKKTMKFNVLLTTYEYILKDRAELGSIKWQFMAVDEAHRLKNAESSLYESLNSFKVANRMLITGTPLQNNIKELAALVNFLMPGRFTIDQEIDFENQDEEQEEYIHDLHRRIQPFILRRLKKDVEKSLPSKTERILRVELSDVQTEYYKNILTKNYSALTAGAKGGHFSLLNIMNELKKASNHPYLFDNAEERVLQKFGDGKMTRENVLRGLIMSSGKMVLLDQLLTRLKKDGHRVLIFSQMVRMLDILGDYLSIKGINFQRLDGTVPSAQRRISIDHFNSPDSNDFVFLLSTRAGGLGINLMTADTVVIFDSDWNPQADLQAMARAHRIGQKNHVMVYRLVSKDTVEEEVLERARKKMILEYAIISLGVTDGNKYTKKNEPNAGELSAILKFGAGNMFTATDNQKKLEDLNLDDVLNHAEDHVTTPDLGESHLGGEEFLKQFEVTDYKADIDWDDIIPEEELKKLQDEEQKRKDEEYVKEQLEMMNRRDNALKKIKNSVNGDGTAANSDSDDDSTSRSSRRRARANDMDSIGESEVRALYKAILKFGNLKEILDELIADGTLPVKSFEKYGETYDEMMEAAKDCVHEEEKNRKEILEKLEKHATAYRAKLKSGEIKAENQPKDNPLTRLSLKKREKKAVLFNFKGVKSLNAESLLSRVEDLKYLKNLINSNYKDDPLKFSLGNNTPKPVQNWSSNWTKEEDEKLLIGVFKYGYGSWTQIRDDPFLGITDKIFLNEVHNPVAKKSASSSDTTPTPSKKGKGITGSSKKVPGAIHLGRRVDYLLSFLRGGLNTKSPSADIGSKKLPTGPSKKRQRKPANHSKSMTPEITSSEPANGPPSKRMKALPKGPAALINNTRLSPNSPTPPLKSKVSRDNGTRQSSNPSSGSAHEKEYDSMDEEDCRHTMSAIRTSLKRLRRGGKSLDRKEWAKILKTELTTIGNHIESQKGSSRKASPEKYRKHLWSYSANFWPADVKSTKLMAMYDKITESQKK
# Chain of Sialic acid-binding Ig-like lectin 9 (Homo sapiens) (Q9Y336 whole entry): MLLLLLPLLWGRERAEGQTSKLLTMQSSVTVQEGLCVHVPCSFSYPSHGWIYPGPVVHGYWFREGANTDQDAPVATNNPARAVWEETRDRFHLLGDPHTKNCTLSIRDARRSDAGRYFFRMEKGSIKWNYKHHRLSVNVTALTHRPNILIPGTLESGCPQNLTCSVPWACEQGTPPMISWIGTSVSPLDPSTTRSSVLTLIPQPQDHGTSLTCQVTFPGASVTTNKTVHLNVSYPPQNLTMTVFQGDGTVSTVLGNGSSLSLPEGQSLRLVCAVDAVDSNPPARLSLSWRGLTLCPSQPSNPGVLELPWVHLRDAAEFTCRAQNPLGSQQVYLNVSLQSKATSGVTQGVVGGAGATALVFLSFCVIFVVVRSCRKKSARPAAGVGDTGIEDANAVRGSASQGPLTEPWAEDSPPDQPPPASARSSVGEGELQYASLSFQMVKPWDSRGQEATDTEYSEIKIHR
# Chain of Protein translocase subunit SecA (Escherichia coli (strain K12)) (P10408 whole entry): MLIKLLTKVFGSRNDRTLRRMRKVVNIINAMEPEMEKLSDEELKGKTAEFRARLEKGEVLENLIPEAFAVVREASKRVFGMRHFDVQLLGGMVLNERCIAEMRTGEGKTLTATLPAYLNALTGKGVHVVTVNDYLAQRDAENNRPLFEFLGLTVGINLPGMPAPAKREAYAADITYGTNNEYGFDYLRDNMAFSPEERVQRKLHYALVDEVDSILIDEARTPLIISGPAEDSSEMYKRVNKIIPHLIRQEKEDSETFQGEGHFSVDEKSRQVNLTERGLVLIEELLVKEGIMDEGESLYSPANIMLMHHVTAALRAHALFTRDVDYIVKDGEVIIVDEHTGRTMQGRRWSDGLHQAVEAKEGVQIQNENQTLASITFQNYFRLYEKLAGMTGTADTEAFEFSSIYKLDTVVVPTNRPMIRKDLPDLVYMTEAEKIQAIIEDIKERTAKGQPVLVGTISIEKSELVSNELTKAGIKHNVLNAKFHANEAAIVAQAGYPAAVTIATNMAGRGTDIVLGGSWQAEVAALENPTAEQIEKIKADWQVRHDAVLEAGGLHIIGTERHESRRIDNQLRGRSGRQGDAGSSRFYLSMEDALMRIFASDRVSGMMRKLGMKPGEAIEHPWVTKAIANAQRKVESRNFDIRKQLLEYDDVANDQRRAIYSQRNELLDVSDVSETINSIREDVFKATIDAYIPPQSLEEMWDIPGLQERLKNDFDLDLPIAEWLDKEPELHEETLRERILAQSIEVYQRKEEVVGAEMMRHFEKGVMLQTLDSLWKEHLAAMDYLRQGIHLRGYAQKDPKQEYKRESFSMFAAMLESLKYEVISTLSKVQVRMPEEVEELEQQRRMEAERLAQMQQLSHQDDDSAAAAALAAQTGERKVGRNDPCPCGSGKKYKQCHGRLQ
SMILES,Percent Effect [1] [%],Percent Effect [2] [%],Percent Effect [3] [%],Percent Effect [4] [%],Percent Effect (Trypanosoma cruzi) [%],Percent Effect [5] [%],Percent Effect [6] [%],Percent Effect (Homo sapiens) [%],Percent Effect [7] [%],Percent Effect [8] [%],Percent Effect [9] [%]
CC(C)OCCC(=O)N(C)CCCc1cc(-c2ccccc2)no1,2.05,18.9,5.99,-0.12,-8.08,-1.66,13.3,22,-1.98,3.66,-5.36
Cc1nc(C)n(CC2CCCCN2CC(=O)NC2CCOCC2)n1 (stereo not drawn),-5.64,18.2,6.87,5.39,6.37,-6.05,5.07,-0.818,3.88,19.5,-7.41
Cc1cc(C2CCCN(C(=O)c3ccc(C)[nH]c3=O)C2)n[nH]1 (stereo not drawn),1.38,0,-0.306,6.13,-1.04,-0.401,1.08,-7.96,3.45,-1.24,4.03
Cn1ncc2c1C(COCC1CC1)CN(Cc1nccs1)C2 (stereo not drawn),-1.87,15.6,-6.52,0.425,1.87,5.81,1.92,28.4,8.47,14.1,-10.6
Cc1ccn(-c2ccccc2NCc2ccccn2)n1,-1.21,0,23.2,4.37,3.13,2.27,0.532,2.69,4.3,10,-1.77
CN(Cc1cnn(-c2ccccc2)n1)CC1CCCN1c1cccnn1 (stereo not drawn),-3.33,-36.8,3.24,7.96,5.7,0.36,-3.98,8.95,8.37,13.6,1.47
Cc1occc1C(=O)N1CCC2(CCC2NC(=O)c2ccn(C)c2)CC1 (stereo not drawn),-5.67,8.11,3.15,-1.3,4.79,-3.5,12,-2.79,6.49,15.4,3.75
CN(C)C(=O)N1C[C@@H]2CC[C@H](C1)N(C(=O)CCCn1cncn1)C2,-2.38,2.7,0.473,0.611,1.74,1.43,19,-5.66,8.99,21.9,-3.6
